Results taken from PubChem BioAssay (EPA / NIEHS).
Where “and” joins values, the source holds several entries; their conditions need not be identical. Equal entries are not always repeated. Results filed as inconclusive are left out. More than one record can exist for a structure, and the calls need not agree. Calls of active or inactive are those of the source. The calls were made as follows: active = hit-call score of the fitted dose curve at least 0.9, where 1 is the maximum; inconclusive = response in the unintended direction; inactive = score below 0.9.

Experiments:
[1] = ATG_M_06_XSP2: Attagene TRANS-FACTORIAL Multi-Species (XSP2) HepG2 Assay for M06 Transcription Factor (Internal Marker) (AID 2283811);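 also: hits are increases in signal above the DMSO baseline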
How it was run: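 Readout: fluorescent reporter-mRNA peaks by capillary electrophoresis after RT-PCR and HpaI digest, scored upward relative to DMSO. Transfected HepG2, 24 h chemical exposure, with 3 nM 6-alpha-fluorotestosterone and 1.5 nM norgestrel added.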

[2] = tested on: turtle Estrogen Receptor (ERa), gene 101933533; assay: ATG_trERa_XSP2: Attagene TRANS-FACTORIAL Multi-Species (XSP2) HepG2 Assay for turtle Estrogen Receptor (ERa) (AID 2283812);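 also: actives raise reporter signal above DMSO so AC50 reflects agonist activity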
How it was run: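 Readout is reporter mRNA quantified by RT-PCR with capillary electrophoresis after 24 h compound exposure, increase relative to DMSO. Uses transiently transfected human HepG2 liver cells carrying a chimeric turtle ERa-Gal4 receptor driving GAL4-UAS reporters.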

[3] = biological target: Estrogen receptor beta (Homo sapiens) (UniProt Q92731); assay: ATG_hERb_XSP2: Attagene TRANS-FACTORIAL Multi-Species (XSP2) HepG2 Assay for human Estrogen Receptor (ERb) (AID 2283813);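 also: actives raise reporter mRNA above DMSO so AC50 reflects agonist induction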
Sequence of Estrogen receptor beta (Homo sapiens) (Q92731 whole entry, looked up, the tested form may be a part): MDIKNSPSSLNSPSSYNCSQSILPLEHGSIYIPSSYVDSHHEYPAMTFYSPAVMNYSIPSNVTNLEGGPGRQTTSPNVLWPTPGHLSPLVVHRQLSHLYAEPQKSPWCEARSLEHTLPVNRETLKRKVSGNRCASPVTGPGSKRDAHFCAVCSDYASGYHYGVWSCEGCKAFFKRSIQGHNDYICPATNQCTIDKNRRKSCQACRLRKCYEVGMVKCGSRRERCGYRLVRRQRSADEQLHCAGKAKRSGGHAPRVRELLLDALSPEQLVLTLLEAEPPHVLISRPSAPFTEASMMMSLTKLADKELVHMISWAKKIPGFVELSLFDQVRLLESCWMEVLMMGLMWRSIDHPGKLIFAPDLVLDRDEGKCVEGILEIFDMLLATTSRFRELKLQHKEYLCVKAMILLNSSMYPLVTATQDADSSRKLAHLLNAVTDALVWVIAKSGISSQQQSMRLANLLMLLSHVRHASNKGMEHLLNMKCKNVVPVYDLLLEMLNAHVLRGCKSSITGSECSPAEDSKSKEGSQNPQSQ
How it was run: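 Transient TRANS reporter system in HepG2: after 24 h of chemical, RNA is reverse-transcribed, reporter cDNA amplified, FAM-labelled and sized by capillary electrophoresis. Induction of the human ERb-Gal4 reporter is measured relative to DMSO.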

[4] = biological target: zebrafish Estrogen Receptor (ER1), esr1 (gene 259252) (UniProt P57717); assay: ATG_zfER1_XSP2: Attagene TRANS-FACTORIAL Multi-Species (XSP2) HepG2 Assay for zebrafish Estrogen Receptor (ER1) (AID 2283816)
Sequence of zebrafish Estrogen Receptor (ER1), esr1 (gene 259252) (P57717 whole entry, looked up, the tested form may be a part): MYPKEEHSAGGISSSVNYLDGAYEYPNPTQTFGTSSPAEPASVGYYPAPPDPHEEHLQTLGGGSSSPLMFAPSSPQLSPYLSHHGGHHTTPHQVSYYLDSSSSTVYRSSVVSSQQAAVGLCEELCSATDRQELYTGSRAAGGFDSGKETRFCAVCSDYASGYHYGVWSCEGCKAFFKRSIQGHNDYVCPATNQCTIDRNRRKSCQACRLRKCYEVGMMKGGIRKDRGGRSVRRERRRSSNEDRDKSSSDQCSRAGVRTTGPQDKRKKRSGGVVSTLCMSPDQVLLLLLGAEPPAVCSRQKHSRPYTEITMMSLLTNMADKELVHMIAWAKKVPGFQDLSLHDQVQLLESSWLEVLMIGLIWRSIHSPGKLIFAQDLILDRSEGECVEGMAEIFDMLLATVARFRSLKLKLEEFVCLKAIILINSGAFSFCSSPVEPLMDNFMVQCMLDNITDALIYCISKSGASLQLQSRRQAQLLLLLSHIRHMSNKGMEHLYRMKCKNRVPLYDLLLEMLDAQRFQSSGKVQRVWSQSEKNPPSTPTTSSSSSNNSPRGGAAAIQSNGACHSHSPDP
How it was run: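 After 24 h compound exposure, RNA from transfected HepG2 cells was reverse-transcribed and reporter transcripts resolved by capillary electrophoresis. The TRANS format reads exogenous zebrafish ER1-Gal4 chimera activity on GAL4-UAS elements; gain of signal against DMSO.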

[5] = biological target: chicken Estrogen Receptor (ERa), ESR1 (gene 396099) (UniProt P06212); assay: ATG_chERa_XSP2: Attagene TRANS-FACTORIAL Multi-Species (XSP2) HepG2 Assay for chicken Estrogen Receptor (ERa) (AID 2283817);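 also: actives raise reporter signal above DMSO so AC50 reflects ER activation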
Sequence of chicken Estrogen Receptor (ERa), ESR1 (gene 396099) (P06212 whole entry, looked up, the tested form may be a part): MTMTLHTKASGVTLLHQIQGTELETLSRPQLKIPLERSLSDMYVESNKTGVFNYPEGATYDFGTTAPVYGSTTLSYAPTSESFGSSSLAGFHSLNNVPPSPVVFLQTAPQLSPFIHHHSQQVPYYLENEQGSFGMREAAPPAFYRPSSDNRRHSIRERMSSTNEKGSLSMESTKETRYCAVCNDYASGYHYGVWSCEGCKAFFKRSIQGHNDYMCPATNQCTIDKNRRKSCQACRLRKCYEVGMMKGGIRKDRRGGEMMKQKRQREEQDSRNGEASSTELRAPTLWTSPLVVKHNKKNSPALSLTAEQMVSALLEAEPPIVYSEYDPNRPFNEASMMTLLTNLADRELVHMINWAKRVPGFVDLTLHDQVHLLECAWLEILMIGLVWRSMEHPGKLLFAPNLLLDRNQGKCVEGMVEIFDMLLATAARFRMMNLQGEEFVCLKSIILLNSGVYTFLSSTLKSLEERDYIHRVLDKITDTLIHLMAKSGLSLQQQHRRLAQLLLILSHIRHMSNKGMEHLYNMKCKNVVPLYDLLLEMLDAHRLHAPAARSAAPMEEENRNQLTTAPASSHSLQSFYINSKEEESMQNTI
How it was run: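 Readout: fluorescent reporter-transcript fragments resolved by capillary electrophoresis after RT-PCR and HpaI cut. Chicken ERa-Gal4 fusion in transiently transfected HepG2, dosed for 24 h; activity taken as increase over DMSO baseline.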

[6] = tested on: zebrafish Estrogen Receptor (ER2a), gene 317734; assay: ATG_zfER2a_XSP2: Attagene TRANS-FACTORIAL Multi-Species (XSP2) HepG2 Assay for zebrafish Estrogen Receptor (ER2a) (AID 2283818);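 also: hits raise reporter mRNA so AC50 reflects activation of zebrafish ER2a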
How it was run: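 Multiplexed trans-reporter readout: RT-PCR then capillary electrophoresis of reporter transcripts after 24 h compound treatment. Human HepG2 carries transfected zebrafish ER2a-Gal4 chimera; 3 nM 6-alpha-fluorotestosterone plus 1.5 nM norgestrel present. Induction scored against DMSO.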

[7] = tested on: frog Estrogen Receptor (ER), gene 398734; assay: ATG_frER1_XSP2: Attagene TRANS-FACTORIAL Multi-Species (XSP2) HepG2 Assay for frog Estrogen Receptor (ER) (AID 2283821);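 also: hits raise reporter mRNA above DMSO baseline so potency means agonist or activator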
How it was run: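 Reporter mRNA induction, detected as fluorescence after RT-PCR and capillary electrophoresis, is the endpoint; activity is fitted upward against DMSO. Cells are human liver HepG2 carrying transfected NR-Gal4 chimeras with GAL4-UAS-driven reporters, harvested 24 h post-dosing.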

[8] = tested on: zebrafish Estrogen Receptor (ER2b), gene 317733; assay: ATG_zfER2b_XSP2: Attagene TRANS-FACTORIAL Multi-Species (XSP2) HepG2 Assay for zebrafish Estrogen Receptor (ER2b) (AID 2283823);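 also: fitted upward as reporter gain over DMSO so potency reflects activation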
How it was run: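 Read-out: fluorescent reporter mRNA, measured by RT-PCR then capillary electrophoresis after HpaI digestion. HepG2 cells carried transiently transfected multi-reporter TRANS constructs (NR-Gal4 chimeras); 24 h chemical exposure; activity scored upward versus DMSO control.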

[9] = biological target: GAL4 Transcription Factor (Internal Marker), GAL4 (gene 855828) (UniProt P04386); assay: ATG_GAL4_XSP2: Attagene TRANS-FACTORIAL Multi-Species (XSP2) HepG2 Assay for GAL4 Transcription Factor (Internal Marker) (AID 2283814);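 also: GAL4 reporter mRNA background control in MRTU transfected cells not a receptor target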
Sequence of GAL4 Transcription Factor (Internal Marker), GAL4 (gene 855828) (P04386 whole entry, looked up, the tested form may be a part): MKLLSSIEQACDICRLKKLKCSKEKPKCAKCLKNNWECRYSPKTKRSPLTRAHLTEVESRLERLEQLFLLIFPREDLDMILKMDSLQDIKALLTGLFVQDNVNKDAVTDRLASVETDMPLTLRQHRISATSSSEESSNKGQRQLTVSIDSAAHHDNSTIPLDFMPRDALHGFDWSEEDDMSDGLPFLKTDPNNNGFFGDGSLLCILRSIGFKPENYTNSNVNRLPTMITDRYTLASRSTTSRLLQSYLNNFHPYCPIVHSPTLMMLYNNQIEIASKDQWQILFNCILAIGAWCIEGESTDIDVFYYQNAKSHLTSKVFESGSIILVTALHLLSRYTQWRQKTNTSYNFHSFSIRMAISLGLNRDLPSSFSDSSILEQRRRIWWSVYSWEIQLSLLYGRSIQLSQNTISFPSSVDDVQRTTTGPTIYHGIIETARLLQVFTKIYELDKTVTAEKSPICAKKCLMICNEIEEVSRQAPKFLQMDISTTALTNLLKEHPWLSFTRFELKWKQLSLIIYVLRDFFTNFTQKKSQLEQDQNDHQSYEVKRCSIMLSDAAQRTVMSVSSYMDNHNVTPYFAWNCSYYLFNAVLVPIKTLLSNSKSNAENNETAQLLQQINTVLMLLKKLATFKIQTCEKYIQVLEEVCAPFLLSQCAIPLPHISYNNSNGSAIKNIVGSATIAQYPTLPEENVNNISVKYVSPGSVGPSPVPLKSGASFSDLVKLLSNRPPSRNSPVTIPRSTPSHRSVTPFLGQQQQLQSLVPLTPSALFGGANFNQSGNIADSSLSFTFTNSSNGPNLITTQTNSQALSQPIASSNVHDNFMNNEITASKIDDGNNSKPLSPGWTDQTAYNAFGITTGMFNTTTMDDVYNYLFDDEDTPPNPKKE
How it was run: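 Background-control readout: gain-of-signal fitted against DMSO. After 24 h exposure of transfected HepG2 (MRTU, GAL4-UAS reporters; 3 nM 6-alpha-fluorotestosterone, 1.5 nM norgestrel present), transcripts quantified by RT-PCR and capillary electrophoresis fluorescence.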

[10] = biological target: Nuclear receptor subfamily 1 group I member 2 (Mus musculus) (UniProt O54915); assay: ATG_mPXR_XSP1: Attagene TRANS-FACTORIAL Multi-Species (XSP1) HepG2 Assay for mouse Pregnane X Receptor (PXR) (AID 2283803)
Sequence of Nuclear receptor subfamily 1 group I member 2 (Mus musculus) (O54915 whole entry, looked up, the tested form may be a part): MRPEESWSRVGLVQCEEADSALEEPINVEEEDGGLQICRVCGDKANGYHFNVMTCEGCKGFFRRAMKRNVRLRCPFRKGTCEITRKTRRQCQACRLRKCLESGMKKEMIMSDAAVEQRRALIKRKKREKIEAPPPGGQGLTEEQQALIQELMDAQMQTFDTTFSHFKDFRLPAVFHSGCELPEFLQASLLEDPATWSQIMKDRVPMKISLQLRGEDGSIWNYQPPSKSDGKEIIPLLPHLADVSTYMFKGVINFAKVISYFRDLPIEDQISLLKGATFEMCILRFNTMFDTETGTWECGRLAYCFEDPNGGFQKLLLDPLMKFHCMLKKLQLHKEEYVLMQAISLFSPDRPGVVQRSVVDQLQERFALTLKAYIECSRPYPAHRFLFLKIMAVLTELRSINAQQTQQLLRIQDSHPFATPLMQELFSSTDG
How it was run: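 Transiently transfected HepG2 cells expressing a receptor-Gal4 chimera drive a GAL4-UAS reporter; 3 nM 6-alpha-fluorotestosterone included. Reporter mRNA read 24 h post-dose by RT-PCR and capillary electrophoresis; gain of signal relative to DMSO.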

[11] = tested on: turtle Thyroid Hormone Receptor, alpha (TRa), gene 101949057; assay: ATG_trTRa_XSP1: Attagene TRANS-FACTORIAL Multi-Species (XSP1) HepG2 Assay for turtle Thyroid Hormone Receptor, alpha (TRa) (AID 2283806)
How it was run: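 After 24 h chemical exposure, reporter transcripts were measured by RT-PCR with fluorescent primer extension, HpaI digestion and capillary electrophoresis. Cells were transiently transfected HepG2 expressing exogenous NR-Gal4 chimeras; medium contained 3 nM 6-alpha-fluorotestosterone; fitted upward relative to DMSO.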

[12] = biological target: zebrafish Thyroid Hormone Receptor alpha (TRa), thraa (gene 30670) (UniProt Q98867); assay: ATG_zfTRa_XSP1: Attagene TRANS-FACTORIAL Multi-Species (XSP1) HepG2 Assay for zebrafish Thyroid Hormone Receptor alpha (TRa) (AID 2283807)
Sequence of zebrafish Thyroid Hormone Receptor alpha (TRa), thraa (gene 30670) (Q98867 whole entry, looked up, the tested form may be a part): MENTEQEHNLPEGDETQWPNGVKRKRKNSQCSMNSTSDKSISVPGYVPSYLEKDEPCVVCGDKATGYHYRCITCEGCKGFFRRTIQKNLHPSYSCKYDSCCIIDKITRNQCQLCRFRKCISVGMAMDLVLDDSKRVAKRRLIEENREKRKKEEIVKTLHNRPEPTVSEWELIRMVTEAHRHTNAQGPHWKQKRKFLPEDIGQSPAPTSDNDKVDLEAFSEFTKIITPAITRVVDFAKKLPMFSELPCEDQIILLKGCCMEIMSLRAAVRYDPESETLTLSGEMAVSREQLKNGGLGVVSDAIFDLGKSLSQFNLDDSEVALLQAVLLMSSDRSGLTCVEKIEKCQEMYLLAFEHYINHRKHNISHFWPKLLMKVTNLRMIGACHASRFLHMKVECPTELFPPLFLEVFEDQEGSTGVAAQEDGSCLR
How it was run: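 Reporter transcripts driven by a chimeric zebrafish TRa–Gal4 protein were measured by RT-PCR with fluorescent labelling and capillary electrophoresis. These came from transiently transfected HepG2 cells after 24 h chemical exposure, with 3 nM 6-alpha-fluorotestosterone added; baseline was DMSO.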

[13] = biological target: human Thyroid hormone Receptor beta (TRb), THRB (gene 7068) (UniProt P10828); assay: ATG_hTRb_XSP1: Attagene TRANS-FACTORIAL Multi-Species (XSP1) HepG2 Assay for human Thyroid hormone Receptor beta (TRb) (AID 2283808)
Sequence of human Thyroid hormone Receptor beta (TRb), THRB (gene 7068) (P10828 whole entry, looked up, the tested form may be a part): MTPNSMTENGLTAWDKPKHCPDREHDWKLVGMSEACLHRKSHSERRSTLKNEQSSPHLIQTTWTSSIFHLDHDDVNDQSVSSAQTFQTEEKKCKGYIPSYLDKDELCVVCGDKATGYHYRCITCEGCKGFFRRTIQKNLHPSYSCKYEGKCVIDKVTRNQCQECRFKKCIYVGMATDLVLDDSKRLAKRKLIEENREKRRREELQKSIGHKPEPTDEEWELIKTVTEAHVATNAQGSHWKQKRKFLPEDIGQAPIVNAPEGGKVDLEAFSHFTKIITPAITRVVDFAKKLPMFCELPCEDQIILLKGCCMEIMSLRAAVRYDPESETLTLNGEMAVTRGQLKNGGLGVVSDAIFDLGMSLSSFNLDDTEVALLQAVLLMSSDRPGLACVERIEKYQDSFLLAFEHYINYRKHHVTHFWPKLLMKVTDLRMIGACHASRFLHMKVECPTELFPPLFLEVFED
How it was run: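 Readout is reporter mRNA induction measured by RT-PCR, fluorescent labelling and capillary electrophoresis, fitted upward relative to DMSO. Transiently transfected human HepG2 cells expressing NR-Gal4 chimeras were dosed for 24 h, medium containing 3 nM 6-alpha-fluorotestosterone.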

[14] = biological target: zebrafish Thyroid Hormone Receptor beta (TRb), thrb (gene 30607) (UniProt Q9PVE4); assay: ATG_zfTRb_XSP1: Attagene TRANS-FACTORIAL Multi-Species (XSP1) HepG2 Assay for zebrafish Thyroid Hormone Receptor beta (TRb) (AID 2283809)
Sequence of zebrafish Thyroid Hormone Receptor beta (TRb), thrb (gene 30607) (Q9PVE4 whole entry, looked up, the tested form may be a part): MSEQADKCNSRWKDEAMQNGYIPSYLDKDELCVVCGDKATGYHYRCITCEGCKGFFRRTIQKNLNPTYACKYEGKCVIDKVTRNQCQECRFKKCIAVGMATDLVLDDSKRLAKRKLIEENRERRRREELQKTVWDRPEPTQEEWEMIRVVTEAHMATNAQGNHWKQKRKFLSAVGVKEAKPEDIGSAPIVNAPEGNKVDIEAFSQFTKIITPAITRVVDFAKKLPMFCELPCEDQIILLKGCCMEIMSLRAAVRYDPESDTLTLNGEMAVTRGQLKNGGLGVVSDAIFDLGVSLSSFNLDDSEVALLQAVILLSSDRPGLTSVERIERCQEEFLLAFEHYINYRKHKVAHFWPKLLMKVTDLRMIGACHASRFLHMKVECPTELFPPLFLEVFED
How it was run: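 HepG2 cells transiently transfected with multiplexed GAL4-UAS reporter units expressing chimeric zebrafish TRb–Gal4. Dosed 24 h with 3 nM 6-alpha-fluorotestosterone present; reporter mRNA measured by RT-PCR, HpaI digestion and capillary electrophoresis; gain of signal versus DMSO.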

[15] = ATG_XTT_Cytotoxicity_XSP1: Cytotoxicity Assessment in the Attagene TRANS-FACTORIAL Multi-Species (XSP1) HepG2 Assay (AID 2283810)
How it was run: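 XTT viability readout taken at 24 hours post-dosing in HepG2 liver cells co-treated with 3 nM 6-alpha-fluorotestosterone. Signal loss relative to DMSO controls reflects cytotoxicity.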

[16] = tested on: chicken Androgen Receptor (AR), gene 422165; assay: ATG_chAR_XSP2: Attagene TRANS-FACTORIAL Multi-Species (XSP2) HepG2 Assay for chicken Androgen Receptor (AR) (AID 2283819);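 also: hits raise reporter mRNA above DMSO so potency is for activation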
How it was run: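 Readout is reporter mRNA induction via RT-PCR/capillary electrophoresis after 24 h chemical exposure, positive direction relative to DMSO. Transiently transfected HepG2 express chimeric chicken AR–GAL4; AR stimulated by 3 nM 6-alpha-fluorotestosterone and 1.5 nM norgestrel.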

[17] = ATG_M_32_XSP2: Attagene TRANS-FACTORIAL Multi-Species (XSP2) HepG2 Assay for M19 Transcription Factor (Internal Marker) (AID 2283826)
How it was run: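 HepG2 cells transiently transfected with GAL4-UAS reporter transcription units, dosed with compound for 24 h in presence of 3 nM 6-alpha-fluorotestosterone and 1.5 nM norgestrel; reporter mRNA quantified by RT-PCR, FAM labelling, HpaI digestion and capillary electrophoresis.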

[18] = ATG_M_19_XSP2: Attagene TRANS-FACTORIAL Multi-Species (XSP2) HepG2 Assay for M32 Transcription Factor (Internal Marker) (AID 2283822)
How it was run: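 Internal background marker in a multi-species nuclear receptor TRANS panel: transfected HepG2 cells exposed 24 h, with 3 nM 6-alpha-fluorotestosterone and 1.5 nM norgestrel present. Readout is RT-PCR of reporter transcripts resolved by capillary electrophoresis, gain-of-signal versus DMSO.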

[19] = tested on: turtle Androgen Receptor (AR), gene 101947425; assay: ATG_trAR_XSP2: Attagene TRANS-FACTORIAL Multi-Species (XSP2) HepG2 Assay for turtle Androgen Receptor (AR) (AID 2283815);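 as to AC50: potency for gain of reporter signal meaning activation above DMSO baseline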
How it was run: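 Reporter transcripts were quantified via RT-PCR and capillary electrophoresis and fitted upward against DMSO. Transiently transfected human HepG2 cells carrying NR-Gal4 chimeras were exposed 24 h, with 3 nM 6-alpha-fluorotestosterone plus 1.5 nM norgestrel added.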

[20] = tested on: frog Androgen Receptor (AR), gene 399456; assay: ATG_frAR_XSP2: Attagene TRANS-FACTORIAL Multi-Species (XSP2) HepG2 Assay for frog Androgen Receptor (AR) (AID 2283824);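 also: reporter mRNA from GAL4-UAS units driven by Xenopus AR-Gal4 chimera; actives raise reporter signal above DMSO so AC50 reflects agonist-like induction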
How it was run: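 Reporter transcript induction, read by RT-PCR with fluorescent capillary electrophoresis, in human liver HepG2 cells carrying an exogenous Xenopus AR-Gal4 fusion and GAL4-driven reporters; chemical exposure 24 hours, activity scored upward against DMSO controls.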

Measured: AC50

CCCCc1ccc(O)cc1
inactive: [1]
active: [2] 2.42 µM and 3.02 µM | [3] 2.45 µM and 2.3 µM | [4] 69.6 µM and 7.15 µM | [5] 3.21 µM and 1.79 µM | [6] 6.3 µM and 1.66 µM | [7] 1.96 µM and 1.08 µM | [8] 12.5 µM and 5.32 µM

c1ccc2c(c1)Nc1ccccc1S2
active: [2] 10.7 µM and 6.48 µM | [3] 27.2 µM and 5.66 µM | [5] 11.3 µM and 4.72 µM | [6] 19 µM and 6.16 µM | [7] 14.7 µM and 13.2 µM | [8] 52.1 µM and 27.9 µM
inactive: [1] | [9] | [4]

O=P(Oc1ccccc1)(Oc1ccccc1)Oc1ccccc1
inactive: [11] | [13] | [14] | [15] | [1] | [9] | [4] | [5] | [6] | [16] | [17]
active: [10] 0.367 µM | [12] 25.4 µM | [8] 7.88 µM

CCC(C)(C)c1ccc(O)cc1
inactive: [9] | [6] | [16] | [18] | [17]
active: [2] 4.29 µM and 1.92 µM | [3] 44.4 µM and 3.05 µM | [4] 34.1 µM and 7.34 µM | [5] 3.58 µM and 2.33 µM | [7] 25.9 µM and 2.38 µM | [8] 13.9 µM and 3.03 µM

O=S(=O)(c1ccc(O)cc1)c1ccc(O)cc1
inactive: [1] | [19] | [16] | [20]
active: [2] 2.98 µM and 2.14 µM | [3] 1.66 µM and 1.76 µM | [19] 27 µM | [4] 41.8 µM and 17.2 µM | [5] 2.24 µM and 2.5 µM | [6] 5.32 µM and 3.79 µM | [16] 27.1 µM | [7] 2.94 µM and 894 nM | [8] 6.5 µM and 3.07 µM | [20] 8.07 µM

CC(C)(C)c1ccc(O)cc1
active: [2] 6.07 µM and 4.64 µM | [4] 170 µM and 51.1 µM | [5] 4.76 µM and 6.06 µM | [7] 26.6 µM | [8] 34.3 µM and 13.7 µM
inactive: [1] | [6] | [7] | [17]
